Assay outcomes deposited in PubChem BioAssay by University of Kansas High Throughput Screening Laboratory.
Pf apPOL block: Pf-apPOL DNA polymerase inhibition | inhibition, % at 10 µM | Recombinant Pf-apPOL, molecular beacon fluorescence, 1.5 h | hit rate 0.25% among 210,000 | AID 1794808
mHTT CaM bind: inhibitors of human mutant huntingtin-calmodulin interaction | inhibition, % at 15 µM | AlphaScreen His-mHTT/GST-CaM binding, luminescence | hit rate 3.6% among 190,000 | AID 1671202 | P42858;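 note: 0% = both proteins with DMSO and 100% = one protein alone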
Numbers without * were called inactive. Only some compounds are listed: those with a hit (about 3.6% of all), similar ones and a draw of the others. Cut-off read from the data, not from the text of the source: active = inhibition above about 50%; inactive = the rest.

Results for NS(=O)(=O)c1ccc(NC(NC(=O)c2cccs2)C(=O)c2ccccc2)cc1 (centres undefined) ?
Pf apPOL block: 8; mHTT CaM bind: 11

What do the screens show for `CC12CCC(C(=O)NCc3ccco3)(CC1=O)C2(C)C` (centres undefined)?
Pf apPOL block: -2; mHTT CaM bind: -1

What do the screens show for `Cc1noc(-c2cccnc2N2CCCN(C(=O)Cc3cccs3)CC2)n1`?
Pf apPOL block: 8; mHTT CaM bind: -1

Results for CNC(=O)C1CN(C(=O)Cc2cccc(C)c2)CC12CCCC2 (centres undefined) ?
Pf apPOL block: -1; mHTT CaM bind: -6

How did COc1ccc(OC)c(NC(=O)c2c(N)sc3c2CCC3)c1 do in these assays?
Pf apPOL block: -10; mHTT CaM bind: 41

Results for CCn1c(-c2ccccc2)csc1=Nc1ccc(S(=O)(=O)O)cc1 ?
Pf apPOL block: -3; mHTT CaM bind: 17

How did CCCCOCC(O)C[N+]1(Cc2ccccc2)CCOCC1 (centres undefined) do in these assays?
Pf apPOL block: -2; mHTT CaM bind: -5

Results for Cc1ccc2c(c1)c1c3n2CCN(C=O)C3CCC1 (centres undefined) ?
Pf apPOL block: -5; mHTT CaM bind: 39

Results for O=S(=O)(Nc1ccc(Nc2ccccc2)cc1)c1ccc(F)cc1 ?
Pf apPOL block: -3; mHTT CaM bind: 69*

Results for COc1cc(OC)c(OC)cc1C=C1Oc2c(ccc3c2CN(Cc2ccccn2)CO3)C1=O ?
Pf apPOL block: -52; mHTT CaM bind: 97*

How did Oc1c(C(c2ccncc2)N2CCOCC2)ccc2cccnc12 (centres undefined) do in these assays?
Pf apPOL block: -6; mHTT CaM bind: 100*

Results for CC(C)(C)C1CCC2(CC1)NC(=O)N(CC(=O)NCc1ccc(F)cc1)C2=O (centres undefined) ?
Pf apPOL block: 0; mHTT CaM bind: -4

Results for CCOC(=O)C(C#N)=CNCCc1ccncc1 ?
Pf apPOL block: 2

How did Cc1cccc(N2CCN(C(=O)c3cn4c(n3)COCC4)CC2)c1C do in these assays?
Pf apPOL block: 0; mHTT CaM bind: 5

How did O=C(Nc1nc(-c2ccccn2)cs1)c1sc2ccccc2c1Cl do in these assays?
Pf apPOL block: -2; mHTT CaM bind: 100*

How did COC(=O)C1CN(Cc2ccccc2)CCS(=O)(=O)N1Cc1ccc(C(F)(F)F)cc1 (centres undefined) do in these assays?
Pf apPOL block: -2; mHTT CaM bind: 87*

Results for COc1ccc(OC)c(CNc2ccc3c(c2)ncn3C)c1 ?
Pf apPOL block: 1; mHTT CaM bind: 5

Results for O=C(Nc1ccc(-c2nc3ccccc3s2)c(O)c1)c1ccc(F)cc1 ?
Pf apPOL block: 0; mHTT CaM bind: -4

Results for Cc1ccc(NC(=O)C(=O)NCC2CCCO2)cc1Cl (centres undefined) ?
Pf apPOL block: 1; mHTT CaM bind: -8

Results for Oc1c(C(Nc2ccccn2)c2ccc(Br)cc2)ccc2cccnc12 (centres undefined) ?
Pf apPOL block: 0; mHTT CaM bind: 94*

What do the screens show for `COc1ccc(Cl)cc1NC(=O)CSc1nnc(-c2c[nH]c3ccccc23)n1C`?
Pf apPOL block: -12; mHTT CaM bind: 55*

What do the screens show for `Cn1nc(C(=O)NCc2ccccc2)c2c1CCN(C(=O)c1ccc(Br)o1)C2`?
Pf apPOL block: -4; mHTT CaM bind: 16

What do the screens show for `O=C(O)c1ncnc2nc[nH]c12`?
mHTT CaM bind: 99*

What do the screens show for `O=C(c1ccc2c(c1)C1C=CCC1C(c1ccc([N+](=O)[O-])cc1)N2)N1CCCC1` (centres undefined)?
Pf apPOL block: -17; mHTT CaM bind: 48

What do the screens show for `COc1ccc(/C=C2/SC(c3ccccc3)=NC2=O)cc1`?
Pf apPOL block: -4; mHTT CaM bind: 44

What do the screens show for `Cc1ccc(-c2nc(C=Nc3cccc(Cl)c3)c(O)o2)cc1`?
Pf apPOL block: 1; mHTT CaM bind: 1

What do the screens show for `O=C1CSC(c2cc3c(cc2[N+](=O)[O-])OCO3)N1c1ccccc1` (centres undefined)?
Pf apPOL block: -3; mHTT CaM bind: 18

What do the screens show for `CN(C)CCNC(=O)C1CCN(c2nc3ccccc3o2)CC1`?
Pf apPOL block: -16; mHTT CaM bind: 1

What do the screens show for `O=C(O)c1cc2c3c(c1)C1C=CCC1C(c1ccccc1F)N3CC1CC=CC21` (centres undefined)?
Pf apPOL block: -7; mHTT CaM bind: 70*

What do the screens show for `N#CC1=C(N)Oc2n[nH]c(-c3ccccc3)c2C1c1ccc2c(c1[N+](=O)[O-])OCO2` (centres undefined)?
Pf apPOL block: -4; mHTT CaM bind: 51*

What do the screens show for `CCOc1ccc(C(=O)N2CCc3cc(OC)c(OC)cc3C2COc2ccccc2OC)cc1` (centres undefined)?
Pf apPOL block: 1; mHTT CaM bind: 73*

How did O=C1[C@H](Cc2ccccc2)NC/C=C\C[C@H](c2ccco2)N1Cc1ccccc1 do in these assays?
Pf apPOL block: 1; mHTT CaM bind: 51*

What do the screens show for `COc1ccc(/C=C(\C#N)c2nc(-c3ccc(OC)c(OC)c3)cs2)cc1O`?
Pf apPOL block: 0; mHTT CaM bind: 1

How did COc1cccc(CN2CCc3nc(Nc4ccc5c(c4)OCO5)ncc3C2)c1OC do in these assays?
Pf apPOL block: 4; mHTT CaM bind: 21

What do the screens show for `COc1ccc(OC)c(Nc2ncc3c(n2)CCN(Cc2ccc4c(c2)OCCO4)C3)c1`?
Pf apPOL block: 4; mHTT CaM bind: 9

Results for COc1ccc(Cl)cc1NC(=O)NCCc1ccc(N(C)C)cc1 ?
Pf apPOL block: -3; mHTT CaM bind: 55*

How did COc1ccc(OC)c(Nc2nc(-c3c(C)nc4ncccn34)cs2)c1 do in these assays?
Pf apPOL block: -7; mHTT CaM bind: 82*

What do the screens show for `COc1ccc(-c2coc3c4c(ccc3c2=O)OCN(C2CC(C)(C)NC(C)(C)C2)C4)cc1OC`?
Pf apPOL block: -5; mHTT CaM bind: 2

What do the screens show for `CCCOC(=O)CCCN1C(=O)C(=Cc2ccc(OC)c(OC)c2)SC1=S`?
Pf apPOL block: -8; mHTT CaM bind: 25

Results for O=C(O)c1cc(N2C(=O)C3C4c5ccccc5C(c5ccccc54)C3C2=O)ccc1Cl (centres undefined) ?
Pf apPOL block: 0; mHTT CaM bind: 1

Results for O=C(Nc1c2c(nn1-c1ccc([N+](=O)[O-])cc1)CS(=O)(=O)C2)c1ccc(Br)cc1 ?
Pf apPOL block: -8; mHTT CaM bind: 25

What do the screens show for `CCOc1cc(C=O)c(Br)cc1OCc1ccccc1`?
Pf apPOL block: 6; mHTT CaM bind: -5

Results for CCCCN(CC)S(=O)(=O)c1ccc(C(=O)Nc2nnc(C)o2)cc1 ?
Pf apPOL block: -13; mHTT CaM bind: 22

What do the screens show for `Cc1cccc(CNC(=O)C2CCN(c3cncnc3N3CCCC3)CC2)c1`?
Pf apPOL block: 8; mHTT CaM bind: 22

What do the screens show for `O=C(NCCNC(=O)c1ccccc1O)c1ccccc1O`?
Pf apPOL block: 6; mHTT CaM bind: 5

How did CCC(=O)NC(c1ccccc1OC)c1ccc2cccnc2c1O (centres undefined) do in these assays?
Pf apPOL block: -1; mHTT CaM bind: 100*

How did FC(F)(F)Oc1ccc(-c2nc(C3(c4ccc(Cl)cc4Cl)CC3)no2)cc1 do in these assays?
Pf apPOL block: 4
